Measured values taken from PubChem BioAssay AID2732 (Emory University Molecular Libraries Screening Center, 2010).
Among all 220,000 compounds or so, about 8,200 (3.7%) were called active. This excerpt belongs to a sample that is enriched for actives. Unmarked numbers belong to inactive results.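 Rule for the calls: active = compounds that reduced the stress-induced luciferase reporter signal by more than about 70% of percent inhibition (limit read from the data); inactive = the rest.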 Residues, ends and D or L forms follow the SMILES beside them. *: point of attachment. Bz = O=C(c1ccccc1)*

Assay: blockers of ER-stress CHOP reporter expression – cell-based, unfolded protein response, luciferase reporter, primary screen (AID 2732);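 note: 0% = tunicamycin plus vehicle and 100% = wells without tunicamycin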
Details: CHO-K1 CHOP-promoter luciferase, tunicamycin-induced, 15-18 h; at 10 µM; stronger effect = higher value

Structure (SMILES) | inhibition
COc1ccc(C2/C=C\CN(S(=O)(=O)c3cccs3)CC(=O)N2Cc2ccc(F)cc2)cc1 (stereo unspecified) | 4.62%
COc1ccc(/C=C2/S/C(=N/N=C3\CC4CCC3(C)C4(C)C)NC2=O)cc1 (stereo unspecified) | 88.5% (active)
Cn1nc(C(C)(C)C)c([N+](=O)[O-])c1C(N)=O | 1.68%
CCOC(=O)N1CCN(C(=O)C2CCN(Cc3ccc(OC)cc3OC)CC2)CC1 | 18.3%
CCCc1nc(N2CCN(C)CC2)c2sc(=S)n(-c3ccccc3)c2n1 | 74.7% (active)
Cc1cc(Nc2ccc(Cl)cc2)nc(N2CCOCC2)n1 | 0.58%
CCOc1cc(/C=N/O)cc(Br)c1OC | 23.6%
O=C(c1ccc(F)cc1)C1CCN(Cc2cn[nH]c2-c2ccccc2)CC1 | 15.6%
O=C(COC(=O)c1ccc(S(=O)(=O)Nc2ccccc2)cc1)NCC1CCCO1 (stereo unspecified) | 0.29%
CCOC(=O)c1ccc(NC(=O)c2nc[nH]c2C(=O)N[C@@H](CCCCNC(=O)OC(C)(C)C)C(=O)OC(C)(C)C)cc1 | 44.5%
O=C(CCl)N(Cc1cccc([N+](=O)[O-])c1)c1cccc(Cl)c1 | 105% (active)
Nc1ccc(C(=O)OCC(=O)NC2CCS(=O)(=O)C2)cc1[N+](=O)[O-] (stereo unspecified) | 3.77%
Cc1cnc(NC(=O)CSc2nnc(C)s2)s1 | 22.4%
CCOC(=O)c1cnc(-c2ccccc2)nc1Oc1ccc(C)cc1 | 16.8%
CCN(CC(=O)Nc1ccc(S(=O)(=O)N2CCCC2)cc1)CC(=O)Nc1cccc(OC)c1 | 2.69%
O=c1c2cc(-c3ccccc3)sc2nc2n1N=C(c1cccs1)CS2 | -4.25%
O=C(NC1CCCCC1)c1cc(C2CC2)on1 | 1.58%
CN(c1ccc2nc3ccccc3c(=O)n2n1)C1CCCCC1 | 84.1% (active)
O=C(Nc1nc2ccc([N+](=O)[O-])cc2s1)c1ccncc1 | -12.2%
Nc1nc(NCC2CCCO2)nc(Nc2ccccc2F)c1[N+](=O)[O-] (stereo unspecified) | 12.4%
O=C(CN1CCCCCC1)Nc1ccc(Br)cc1Br | 84.9% (active)
CCN1/C(=C/C(=S)Nc2ccccc2)Sc2ccccc21 | -10.3%
C/C(CC(=O)NC(C)c1ccccc1)=N\NC(N)=S (stereo unspecified) | 0.93%
CNc1nc(Nc2ccc(C)c(Cl)c2)nc(N)c1[N+](=O)[O-] | 81.6% (active)
CCCCCCn1c(SCC(=O)c2ccccc2)nc2c1c(=O)[nH]c(=O)n2C | -4.27%
CC(=O)N/C(=C\c1ccc(F)cc1)C(=O)NC(Cc1ccccc1)C(=O)O (stereo unspecified) | 2.9%

Structure (SMILES) | inhibition
CCn1c2ccccc2c2cc(NC(=S)N3CCOCC3)ccc21 | 30.3%
CCNc1nc(Oc2ccc(C(=O)OC)cc2)nc(N2CCOCC2)n1 | -6.61%
Cc1ccc(NC(=S)N2CCCC(c3ccccc3)=N2)cc1 | 16.8%
CSCC[C@H](NC(=O)OC(C)(C)C)C(=O)N/N=C/c1cc2ccc(C)cc2nc1Cl | 73.9% (active)
COc1cccc(N2C(=O)CC(N3CCc4ccccc4C3)C2=O)c1 (stereo unspecified) | -8.87%
COc1cc2c(cc1/C=C1/NC(=O)N(c3ccccc3)C1=O)OCO2 | -2.61%
Cc1cccc(NC(=O)Nc2cccc(Oc3c(F)c(F)c(F)c(F)c3F)c2)c1 | 97.1% (active)
CCCc1nc(-c2cc3cc(C)ccc3[nH]c2=O)no1 | 14.6%
CCCCOc1ccc(-c2ncc(C(=O)OCC)c(N)n2)cc1 | 87.4% (active)
Cc1nnsc1C(=O)N/N=C/c1ccccc1Cl | -17.2%
CCn1c2ccccc2c2cc(NC(=O)CNC)ccc21 | 5.95%
COc1ccc(Cl)cc1C(=O)NNC(=O)c1nc2nc(C)cc(C)n2n1 | 11.4%
O=C(Nc1cccc2c1N(C(=O)c1ccco1)CCC2)c1ccco1 | -8%
CCCCCn1c(SCCC(C)C)nc2c1c(=O)[nH]c(=O)n2C | 97.9% (active)
Cc1cccc(-n2c(C)cc(/C=N\NC(=O)c3cccs3)c2C)c1 | 13.8%
N/C(=N\OC(=O)CCCC(=O)O)c1ncc(C(F)(F)F)cc1Cl | 6.09%
CC(C)(C)c1ccc(/C=C2\Oc3c(ccc(O)c3CN3CCN(CCO)CC3)C2=O)cc1 | -15.1%
COc1cccc(CNC(=O)c2n[nH]c3ccccc23)c1 | 15.2%
Cn1cc(S(=O)(=O)NC(c2ccccc2)c2ccccc2)c(=O)n(C)c1=O | 9.19%
O=C1CC2(CC(c3ccc(Cl)cc3)=NO2)C(=O)N1c1ccccc1 (stereo unspecified) | 18.6%
CCOC(=O)c1c(C)oc(C)c(C(=O)OCC)c1=O | 1.84%
Cc1nnc(N/N=C/c2cccs2)[nH]c1=O | 10.9%
CN(CC(=O)Nc1ccccc1[N+](=O)[O-])Cc1ccc(Br)cc1 | 5.7%
CSC1=NC2(C)CCCCC2C12C=CC(=O)C=C2 (stereo unspecified) | -8.01%
O=C(Nc1ccc(-c2csc(Nc3cccc(C(F)(F)F)c3)n2)cc1)c1cccc(C(F)(F)F)c1 | 21.4%
O=C(NNC(=O)c1cnccc1C(F)(F)F)c1ccc(Cl)cc1 | -0.67%

Structure (SMILES) | inhibition
O=C(Nc1cccnc1)c1cccc(S(=O)(=O)N2CCCC2)c1 | 1.13%
C/C(=N\OCC(=O)O)c1ccc(Cl)cc1 | -4.7%
CCOC(=O)c1[nH]cnc1C(=O)Nc1ccccc1C | -6.79%
Cc1cc(C)n(C(=O)c2ccc(S(=O)(=O)N3CCCC3)cc2)n1 | 13%
COC(=O)c1cc(N2CCNCC2)nc2ccccc12 | 19.8%
CSC1=N/C(=C\c2ccc3c(c2)OCO3)C(=O)S1 | 79.4% (active)
Cc1ccc(Oc2cc(NC(=O)CCCn3nc(C)c([N+](=O)[O-])c3C)cc([N+](=O)[O-])c2)cc1 | 71.1% (active)
Cc1cccc(NC(=O)Nc2nnc(-c3ccccc3)o2)c1 | -9.17%
O=C(CCl)Nc1cccc(CP(=O)(c2ccccc2)c2ccccc2)c1 | -134%
Cc1cccc(OCc2nnc(SCc3nc4cc(C(F)(F)F)ccc4c(=O)[nH]3)o2)c1 | 104% (active)
Fc1ccccc1C(c1nnnn1Cc1ccc2c(c1)OCO2)N1CCN(Cc2ccccc2)CC1 (stereo unspecified) | 97.9% (active)
Cn1cccc1/C=C1\SC(=S)N(NC(=O)c2ccc(Cl)cc2)C1=O | 20.4%
CC(C)Cc1nc(Nc2ccc(S(=O)(=O)N3CCCC3)cc2)c2nnn(Cc3ccccc3)c2n1 | 27.2%
NNC(=O)c1ccc(COCC(F)(F)C(F)F)cc1 | -2.57%
O=C(NC(Cc1ccccc1)C(=O)N1CCCC1C(=O)O)c1ccccc1 (stereo not drawn) (Bz-Phe-Pro-OH; configuration not given here) | -0.39%
COc1ccc(-c2nn(-c3ccccc3)cc2/C=C\C(=O)Nc2ccc(C(=O)O)cc2)cc1 | 40.4%
COc1ccc(C(=O)c2oc3ccc(Br)cc3c2NC(C)=O)cc1 | 10%
Cc1nc(C(=O)N2CCCC(C(=O)c3ccc(Cl)cc3)C2)cs1 (stereo unspecified) | -9.72%
O=C(Nc1ccccc1C(F)(F)F)N1CCCC1c1cccnc1 (stereo unspecified) | 4.33%
CCNS(=O)(=O)c1ccc(NC(=O)Nc2cccc(OC)c2)cc1 | -10.9%
Cc1cc(C(F)(F)F)nn1-c1nc(-c2ccco2)cc(C(F)(F)F)n1 | 30.6%
Cc1ccc2[nH]c(=O)c(-c3nc4c(C)cccn4c3NCc3ccco3)cc2c1 | 95.7% (active)
CCOc1ccc(NS(=O)(=O)c2ccc(C)c(C(N)=O)c2)cc1 | 16.6%
Cc1cccc(N2CCN(C(=O)c3ccccc3NC(=O)C3CCCCC3C(=O)O)CC2)c1 (stereo unspecified) | 13.9%
O=C1NNC(c2ccccc2)=N/C1=C\c1ccc(Cl)cc1 | 24.3%
Oc1ccc(N=Cc2sc3ccccc3c2Cl)cc1 | 81.8% (active)

Structure (SMILES) | inhibition
N=c1n(Cc2ccc(Cl)cc2)c2ccccc2n1CC(O)c1ccco1 (stereo unspecified) | 86.2% (active)
COP1(=O)C[C@@H](O)[C@@H](O)[C@@H](COCc2ccccc2)O1 (stereo partly specified) | -7.84%
OC(COc1ccc2c(c1)CCC2)CN1CCN(c2cccc(Cl)c2)CC1 (stereo unspecified) | 44.8%
Cc1ccc(OCc2nnc(NC(=O)OCC(C)C)s2)cc1 | 91% (active)
O=C(CCN1C(=O)/C(=C/c2cccs2)SC1=S)NNC(=O)c1cccc(O)c1 | 46.3%
Cc1ccc(Nc2c3c(nc4ccccc24)CCC3)cc1 | 17.5%
CCSc1nc(C)nc2c1oc1ccccc12 | 97.9% (active)
CCC(=O)c1ccc(OCC(O)CN2CC(C)OC(C)C2)cc1 (stereo unspecified) | -8.55%
Cc1oc(C(N)=O)cc1COc1ccc(C(N)=O)cc1 | 0.47%
COc1ccc2oc(N)c(C=O)c(=O)c2c1 | 13.1%
CCOC(=O)c1c(C2CC2)csc1NC(=O)CSCc1c(C)noc1C | 50.5%
CCOC(=O)c1[nH]c2c(c1C)C(=O)CC(c1ccc(N(C)C)cc1)C2 (stereo unspecified) | 9.42%
CC1=CC(C)(C)NC(=S)N1NC(=O)c1ccccc1Cl | -2.87%
CC(=O)Nc1ccc(/C=C/C(=O)c2ccccc2)cc1 | -42%
O=C(Nc1ccccc1C(F)(F)F)c1cc(-c2ccc(O)cc2)on1 | 105% (active)
COc1ccc(NC(=O)CCN2C(=O)/C(=C/c3ccc4c(c3)OCO4)SC2=S)cc1 | -8.39%
CCCc1nc2c(c(=O)c3ccccc3n2C)c(=O)n1-c1cc(C)cc(C)c1 | -14.6%
CC(C)c1ccc(NC(=S)NC2CC3C=CC2C3)cc1 (stereo unspecified) | 51.2%
Oc1c(Cl)cc(Cl)c(Cl)c1Cc1c(O)c(Cl)cc(Cl)c1Cl | 93.3% (active)
Cc1ccc(NC(=O)COC(=O)CCc2nc3ccccc3n2-c2ccccc2)c(C)c1 | 2.62%
FC(F)(F)c1cccc(N/N=C/c2ccccc2)c1 | 69%
CC(/C=C/c1ccccc1)=N\NC(=O)C1CC1(C)c1ccccc1 (stereo unspecified) | 43.4%
Cc1ccc(C)c(SCc2nc3sc(C(=O)O)c(C)c3c(=O)[nH]2)c1 | 5.2%
